Shown are actives, neighbours in structure and some others; about 13% of the full set was active somewhere.
ALDH1A1 block – qHTS Assay for Inhibitors of Aldehyde Dehydrogenase 1 (ALDH1A1); 7.3% of 220,000 active; Potency, µM (titrated, usually from 75.3 µM), without a hit: at the top dose activity, negative = inhibition, most hits filed as inhibitors; Aldehyde dehydrogenase 1A1 (Homo sapiens), P00352; Purified ALDH1A1, NADH fluorescence, propionaldehyde substrate; active = well fitted inhibition curve with a large enough effect, not every such curve was filed as active; inconclusive = small, poorly fitted or top-dose-only effect, or another doubt; inactive = no such curve, though single readings can be large or run the other way;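 also: potency is read from the fitted curve at half-maximal effect; plate controls were no enzyme wells and a reference inhibitor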
Target sequence (P00352 whole entry, looked up): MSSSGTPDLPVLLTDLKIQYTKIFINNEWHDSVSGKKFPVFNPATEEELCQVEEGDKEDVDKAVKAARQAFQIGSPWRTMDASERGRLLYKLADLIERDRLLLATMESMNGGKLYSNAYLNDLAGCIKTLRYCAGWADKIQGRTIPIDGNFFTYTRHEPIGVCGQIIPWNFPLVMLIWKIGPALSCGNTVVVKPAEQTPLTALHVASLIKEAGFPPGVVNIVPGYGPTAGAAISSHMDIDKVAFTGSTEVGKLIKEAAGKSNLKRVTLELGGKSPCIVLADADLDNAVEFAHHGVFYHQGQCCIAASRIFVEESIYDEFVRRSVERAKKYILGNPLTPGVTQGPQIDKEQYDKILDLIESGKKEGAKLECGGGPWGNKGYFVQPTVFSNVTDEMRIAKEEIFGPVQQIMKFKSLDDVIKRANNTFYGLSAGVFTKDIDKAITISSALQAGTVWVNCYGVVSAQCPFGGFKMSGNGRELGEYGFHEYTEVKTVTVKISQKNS
Lamin A splicing – qHTS Assay for Modulators of Lamin A Splicing | HeLa LMNA splicing GFP/RFP minigene ratio, 48 h | Potency, µM (titrated, usually from 46.1 µM), inactives show top-dose ratio change, negative = inhibition, actives largely listed as inhibitors | 0.01% of 200,000 active | AID 1487, 2009; active = well fitted inhibition curve with a large enough effect in the signal ratio, with a control signal flat, not every such curve was filed as active; inconclusive = small, poorly fitted or top-dose-only effect, or effect the other way, or a change in a side signal; the % refers to the signal ratio; also: potency is read from the fitted curve at half-maximal effect; % is scaled to controls: 0 for no effect and ±100 for the full control effect
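S3 HeLa cells stably expressing lamin A-EGFP splicing minigene plus DsRed2, 600 cells/well, 48 h compound exposure at 37C. Laser-scanning cytometry; analysed as GFP (500-530 nm)/RFP (575-640 nm) total intensity ratio; 0.5% DMSO vehicle.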
KDM4E inh – qHTS Assay for Inhibitors of Human Jumonji Domain Containing 2E (JMJD2E). 1.6% of 230,000 active. JMJD2E catalytic domain, FDH-coupled NADH fluorescence (FDH is formaldehyde dehydrogenase). Lysine-specific demethylase 4E (Homo sapiens), B2RXH2. AID 2147, 2009. Potency, µM (series often up to 57.1 µM), without a hit: at the highest dose activity change, negative = inhibition, hits mostly inhibitors; active = well fitted inhibition curve with a large enough effect, not every such curve was filed as active; inconclusive = small, poorly fitted or top-dose-only effect, or another doubt; inactive = no such curve, though single readings can be large or run the other way;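 also: potency is read from the fitted curve at half-maximal effect; 0% = wells with enzyme and -100% = buffer wells without enzyme; nearly all actives have a fitted effect of over 50% in size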
miR-21 reporter – qHTS Assay for Modulators of miRNAs and/orActivators of miR-21. HeLa miR-21 FLuc reporter, luciferase, 48 h. Potency, µM (highest dose often 38.3 µM), for inactives: top-dose activity change, positive = activation, hits mostly activators. 340,000 tested, under 10 active. AID 2288, 2010;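 also: % of control where 0% means no effect; miR-21 action dims this reporter so a rising signal means less miR-21 action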
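Using DMEM plus 10% FBS, HeLa miR-21-FLuc cells are incubated with test compounds (final up to about 40uM) for 48 hours; firefly luciferase signal is then imaged following reagent-mediated lysis.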
G9a inh – qHTS Assay for Inhibitors of Histone Lysine Methyltransferase G9a | Histone-lysine N-methyltransferase EHMT2 (Homo sapiens), Q96KQ7 | G9a H3K9 monomethylation, AlphaScreen, 2 h | Potency, µM (doses to about 102 µM), for inactives: at the highest dose activity, negative = inhibition, usual class: inhibitors | 8.8% of 350,000 active | AID 504332, 2011; also: potency is read from the fitted curve at half-maximal effect; % is scaled to controls: 0 for no effect and ±100 for the full control effect; nearly all actives have a fitted effect of over 75% in size
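G9a (20 nM) preincubated 15 min RT with compounds, then 500 nM biotinylated H3K9 peptide and 20 uM SAM added; 2 h RT reaction. Monomethyl-H3K9 product detected by AlphaScreen with anti-H3K9me1 antibody, streptavidin donor and anti-rabbit IgG acceptor beads.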
Sfp inh – qHTS Assay for Inhibitors of Bacillus subtilis Sfp phosphopantetheinyl transferase (PPTase). 4'-phosphopantetheinyl transferase ffp (Bacillus subtilis), Q9F4F7. Biochemical Sfp PPTase activity, qHTS. 3.5% of 310,000 active. Potency, µM, for the others: largest response in the series, negative = inhibition, actives largely listed as inhibitors;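 also: the enzyme is Sfp with the accession as filed and its product quenches rhodamine fluorescence; potency is read from the fitted curve at half-maximal effect; 0% = enzyme reaction without inhibitor and -100% = no enzyme wells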
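Buffer: 50 mM Hepes-Na pH 7.6, 10 mM MgCl2, 0.01% Nonidet P-40, 0.01% BSA. Enzyme 15 nM, pre-exposed to compound 15 min; substrates then added and fluorescence change tracked over 30 min.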
Starred values were filed as active, the others as inactive; ? = inconclusive; . = no result shown; [ ] = dose if it differs, or a comment. Unless noted, calls follow the shape of the dose curve; as a rule, active = well fitted curve in the direction sought with a large enough effect; inconclusive = small, poorly fitted or top-dose-only effect, or another doubt; inactive = no such curve, though single readings can be large; an effect the other way counts as inactive or inconclusive.

SMILES | ALDH1A1 block | Lamin A splicing | KDM4E inh | miR-21 reporter | G9a inh | Sfp inh
COc1ccccc1NC(=O)Nc1nn(C)c2cccc(N(C)C)c12 | . | . | ? | 5.8% | 14.1µM* | -9.5%
Clc1cnc(N/N=C/c2ccco2)c(Cl)c1 | -4.4% | -13.8% | 1.7% | 1.9% | -9.5%[59 µM] | 79.4µM*
CNC(=S)N(CCc1c(C)[nH]c2ccc(Cl)cc12)Cc1cc(OC)c(OC)c(OC)c1 | 2.0% | ? | 2.9% | 20.6% | 31.6µM* | 0.5%
CCC(CC)C(=O)Nc1ccc2nc(SCC(=O)N3CCOCC3)sc2c1 | . | 3.0%[46 µM] | . | 10.9% | -4.3%[59 µM] | .
O=S(=O)(CCc1ccccc1)c1nc2ccccc2s1 | -4.7% | . | 1.1% | . | . | -19.3%
O=C(Nc1cccc(Cl)c1)Nc1cccc(Cl)c1 | ? | ? | 4.4% | 5.5% | 17.2%[59 µM] | -2.8%
COc1ccc(NC(=O)CCC(=O)c2cccs2)cc1Cl | . | . | . | -11.0% | -0.9% | 5.3%
O=C(COc1ccccc1-c1nnc(-c2ccccc2)o1)Nc1ccc(Br)cc1F | . | -5.8%[46 µM] | . | -1.7% | 15.1%[59 µM] | .
Cc1[nH]c2ccccc2c1N=Nc1ccccc1C(=O)O | ? | ? | -0.2% | -18.4% | ? | ?
CCCCSCCCNC(=O)c1cn(CC)c2ccc(S(=O)(=O)N(C)C3CCCCC3)cc2c1=O | . | . | . | 12.9% | -50.5%[59 µM] | .
CNc1nc(C)nc(N/N=C/c2ccccc2)n1 | 12.6µM* | . | 0.3% | -28.2% | -3.0% | 4.9%
O=C(Nc1cc(Cl)ccc1-n1cncn1)c1cncc(Br)c1 | . | . | . | . | 8.7%[12.7 µM] | .
COc1ccc(C2C(C#N)=C(N)Oc3c2c(-c2ccccc2)nn3-c2ccccc2)c(OC)c1OC (stereo not drawn) | ? | ? | ? | 4.0% | 50.1µM* | -12.4%
COc1ccccc1CNc1nc(-c2ccco2)nn1C(=O)c1ccccc1[N+](=O)[O-] | . | 13.3%[46 µM] | . | -26.6% | 11.2µM* | .
CN(C)CCCNC(=O)c1cc(C(=O)c2ccccc2)c[nH]1 | . | . | . | 0.0% | 0.1%[2.33 µM] | 4.1%
CC1CC(C)(C)Nc2ccc(OC(=O)c3ccco3)cc21 (stereo not drawn) | ? | -11.7% | 9.1% | ? | 44.7µM* | -13.2%
Fc1ccc(-c2c[nH]c(=S)n2Cc2ccccc2)cc1 | 0.355µM* | 2.9%[46 µM] | -16.6% | 19.8% | 1.12µM* | ?
COc1ccc(C(CNC(=O)c2ccc(-c3ccccc3Cl)o2)N2CCOCC2)cc1 (stereo not drawn) | . | . | . | . | 44.7µM* | .
CCn1cc(C(=O)N[C@@H](CC(C)C)C(=O)NCCCn2ccnc2)c(=O)c2cc3c(cc21)OCO3 | . | . | . | -10.9% | -12.7% | 13.8%
COc1cc(OC)cc(-c2nc(-c3ccc4c(c3)[nH]c(=O)n4C)no2)c1 | . | 3.4%[46 µM] | . | -4.4% | 10.4%[59 µM] | .
CCC(=O)N1N=C(c2ccc(C)o2)CC1c1ccc(Br)cc1 (stereo not drawn) | ? | -20.6% | ? | -27.3% | ? | 50.1µM*
O=C(NNC(=O)C1CC2CCC1C2)c1sc2ccccc2c1Cl (stereo not drawn) | 25.1µM* | ? | -10.1% | -59.7% | 1.0%[59 µM] | 13.6%
Cc1ccc2nc(N(CCCN(C)C)C(=O)c3sc4ccccc4c3Cl)sc2c1 | 1.6% | -14.4% | 3.7% | -14.4% | 50.1µM* | 44.7µM*
CCc1ccc2nc(N(Cc3cccnc3)C(=O)c3ccc(C#N)cc3)sc2c1 | . | -15.3%[46 µM] | . | -32.8% | -6.6%[59 µM] | .
